Source: PubChem BioAssay (EPA / NIEHS)
Active and inactive are the calls of the source. Rule for the calls: active = hit-call score of the fitted dose curve at least 0.9, where 1 is the maximum; inactive = score below 0.9.

Legend:
Settings in all cases: mRNA level, 48 h; actives raise or lower the signal
[1] = read-out: Insulin Like Growth Factor 1 (IGF1), IGF1 (gene 3479); assay: LTEA_HepaRG_IGF1: Life Technologies and Expression Analysis (LTEA) Assay for Insulin Like Growth Factor 1 (IGF1) using HepaRG (AID 2283506)
How it was run: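 Expression measured by TaqMan qRT-PCR on a Fluidigm array, with three housekeeping genes for normalisation, after 48 h treatment of HepaRG cells. Top concentration 100 uM with half-log steps, 0.5% DMSO vehicle, bidirectional fit.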

[2] = read-out: Intercellular Adhesion Molecule 1 (ICAM1), ICAM1 (gene 3383); assay: LTEA_HepaRG_ICAM1: Life Technologies and Expression Analysis (LTEA) Assay for Intercellular Adhesion Molecule 1 (ICAM1) using HepaRG (AID 2283507)
How it was run: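 Gain or loss of transcript in HepaRG hepatic cells is quantified by qRT-PCR after 48 h chemical exposure (up to 100 uM, half-log steps), with DMSO as baseline.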

[3] = read-out: Insulin-like growth factor-binding protein 1 (IGFBP1), IGFBP1 (gene 3484); assay: LTEA_HepaRG_IGFBP1: Life Technologies and Expression Analysis (LTEA) Assay for Insulin-like growth factor-binding protein 1 (IGFBP1) using HepaRG (AID 2283508)
How it was run: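 mRNA induction or loss was quantified by qRT-PCR after 48 h chemical exposure of human HepaRG cells, with 0.5% DMSO as vehicle and baseline. Concentration-response over eight points up to 100 uM.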

[4] = read-out: Interleukin 6 Receptor (IL6R), IL6R (gene 3570); assay: LTEA_HepaRG_IL6R: Life Technologies and Expression Analysis (LTEA) Assay for Interleukin 6 Receptor (IL6R) using HepaRG (AID 2283510);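 for AC50: differentiated human HepaRG liver cells in serum-free induction medium; TaqMan qRT-PCR signal normalized to ACTB GAPDH and POLR2A housekeeping genes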
How it was run: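 IL6R transcript level by qRT-PCR after 48 h chemical exposure (8-point, half-log, max 100 uM, 0.5% DMSO vehicle) of HepaRG cells in serum-free induction medium. Normalized to three housekeeping genes; curves fitted in both directions relative to DMSO.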

[5] = read-out: Potassium channel subfamily K member 1 (KCNK1), KCNK1 (gene 3775); assay: LTEA_HepaRG_KCNK1: Life Technologies and Expression Analysis (LTEA) Assay for Potassium channel subfamily K member 1 (KCNK1) using HepaRG (AID 2283511)
How it was run: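 Human HepaRG cultures receive test chemicals for 48 h in 0.5% DMSO, top concentration 100 uM with half-log dilutions. Induction or suppression of KCNK1 mRNA relative to DMSO is derived by bidirectional fitting of qRT-PCR data.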

[6] = read-out: Keratin 19 (KRT19), KRT19 (gene 3880); assay: LTEA_HepaRG_KRT19: Life Technologies and Expression Analysis (LTEA) Assay for Keratin 19 (KRT19) using HepaRG (AID 2283512)
How it was run: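 Gene-expression endpoint in the human liver line HepaRG after 48 h exposure to up to 100 uM test chemical with 0.5% DMSO vehicle; KRT19 mRNA by qRT-PCR, analyzed bidirectionally versus DMSO.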

[7] = read-out: JUN Transcription Factor, JUN (gene 3725); assay: LTEA_HepaRG_JUN: Life Technologies and Expression Analysis (LTEA) Assay for JUN Transcription Factor using HepaRG (AID 2283513)
How it was run: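 mRNA measured by TaqMan qRT-PCR after 48 h chemical exposure of HepaRG cultures; normalization to three housekeeping genes. Duplicate eight-point half-log curves from 100 uM in 0.5% DMSO; gain or loss fitted against DMSO baseline.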

[8] = read-out: Lipase C (LIPC), LIPC (gene 3990); assay: LTEA_HepaRG_LIPC: Life Technologies and Expression Analysis (LTEA) Assay for Lipase C (LIPC) using HepaRG (AID 2283514)
How it was run: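 In this multiplexed gene-expression screen, human HepaRG cultures received test chemicals for 48 h across eight concentrations with 100 uM highest, in duplicate. Values reflect LIPC mRNA induction or suppression versus DMSO vehicle, from normalized qRT-PCR.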

[9] = read-out: MicroRNA 122 (MIR122), gene 406906; assay: LTEA_HepaRG_MIR122: Life Technologies and Expression Analysis (LTEA) Assay for MicroRNA 122 (MIR122) using HepaRG (AID 2283516); note: the transcript read is the microRNA miR-122
How it was run: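 Expression measured by microfluidic qRT-PCR with three housekeeping genes for normalisation, after 48 h treatment of HepaRG cultures. Eight concentrations (top 100 uM, half-log steps, 0.5% DMSO vehicle) in duplicate; gain or loss fitted relative to vehicle.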

[10] = read-out: matrix metalloproteinase-10 (MMP10), MMP10 (gene 4319); assay: LTEA_HepaRG_MMP10: Life Technologies and Expression Analysis (LTEA) Assay for matrix metalloproteinase-10 (MMP10) using HepaRG (AID 2283517)
How it was run: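 In differentiated HepaRG cultures kept in 0.5% DMSO, test chemicals act for 48 h over an eight-point range with a top dose of 100 uM. Expression is then quantified by TaqMan RT-PCR against ACTB, GAPDH and POLR2A.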

MYC, MYC (gene 4609) = assay: LTEA_HepaRG_MYC: Life Technologies and Expression Analysis (LTEA) Assay for MYC using HepaRG (AID 2283518)
How it was run: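 Cells are thawed, plated and cultured 48 h, then treated for 48 h with test chemicals (eight half-log concentrations from 100 uM, 0.5% DMSO vehicle). RNA is isolated and MYC expression quantified by qRT-PCR against three housekeeping genes.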

[11] = read-out: matrix metalloproteinase-3 (MMP3), MMP3 (gene 4314); assay: LTEA_HepaRG_MMP3: Life Technologies and Expression Analysis (LTEA) Assay for matrix metalloproteinase-3 (MMP3) using HepaRG (AID 2283519)
How it was run: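 Human liver HepaRG cultures received chemicals (top concentration 100 uM, 0.5% DMSO) for 48 h in duplicate. MMP3 mRNA induction or loss was then assessed via TaqMan qRT-PCR with housekeeping-gene normalisation.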

[12] = read-out: Paternally Expressed 10 (PEG10), PEG10 (gene 23089); assay: LTEA_HepaRG_PEG10: Life Technologies and Expression Analysis (LTEA) Assay for Paternally Expressed 10 (PEG10) using HepaRG (AID 2283520);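 for AC50: differentiated HepaRG human liver cells in serum-free induction medium with 0.5% DMSO; PEG10 transcript by qRT-PCR normalised to ACTB GAPDH and POLR2A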
How it was run: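 PEG10 transcript measured by Fluidigm qRT-PCR, normalized to three housekeeping genes, in HepaRG cells treated 48 h (highest 100 uM, half-log steps, 0.5% DMSO vehicle). Cells plated 48 h before switching to serum-free induction medium.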

[13] = read-out: Protein phosphatase 2A (PPP2R4), PTPA (gene 5524); assay: LTEA_HepaRG_PPP2R4: Life Technologies and Expression Analysis (LTEA) Assay for Protein phosphatase 2A (PPP2R4) using HepaRG (AID 2283522)
How it was run: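 Expression was quantified by Fluidigm qRT-PCR normalised to three housekeeping genes after 48 h treatment. Human HepaRG cells received an 8-point series from 100 µM downward by half-logs, in duplicate with 0.5% DMSO vehicle and 1 mM phenobarbital as induction control.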

[14] = read-out: Phosphatase and tensin (PTEN), PTEN (gene 5728); assay: LTEA_HepaRG_PTEN: Life Technologies and Expression Analysis (LTEA) Assay for Phosphatase and tensin (PTEN) using HepaRG (AID 2283523)
How it was run: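 Expression of PTEN is quantified in the human liver line HepaRG following two days of dosing (top concentration 100 uM, half-log dilutions, 0.5% DMSO). Values derive from bidirectional curve fitting relative to DMSO controls.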

[15] = read-out: solute carrier (SLC22A1), SLC22A1 (gene 6580); assay: LTEA_HepaRG_SLC22A1: Life Technologies and Expression Analysis (LTEA) Assay for solute carrier (SLC22A1) using HepaRG (AID 2283524);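 for AC50: differentiated human HepaRG liver cells in serum-free induction medium; TaqMan qRT-PCR normalized to ACTB GAPDH and POLR2A housekeeping genes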
How it was run: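 Transcript induction or suppression of SLC22A1 in human HepaRG cultures is scored after 48 h chemical treatment, with DMSO (0.5%) as baseline for bidirectional fitting. Concentrations span eight half-log points topping at 100 uM.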

[16] = read-out: Pyruvate Dehydrogenase Kinase 4 (PDK4), PDK4 (gene 5166); assay: LTEA_HepaRG_PDK4: Life Technologies and Expression Analysis (LTEA) Assay for Pyruvate Dehydrogenase Kinase 4 (PDK4) using HepaRG (AID 2283525)
How it was run: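 Eight-point, half-log concentration series (max 100 uM, 0.5% DMSO) applied to differentiated HepaRG cells for 48 h in duplicate. Endpoint: PDK4 mRNA induction or repression by qRT-PCR against DMSO baseline.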

[17] = read-out: Interleukin 6 (IL6), IL6 (gene 3569); assay: LTEA_HepaRG_IL6: Life Technologies and Expression Analysis (LTEA) Assay for Interleukin 6 (IL6) using HepaRG (AID 2283509)
How it was run: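 Changes in IL6 mRNA, up or down relative to 0.5% DMSO controls, were derived from concentration-response curves in human HepaRG cells treated for 48 h at up to 100 uM, with ACTB, GAPDH and POLR2A as normalizers.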

[18] = read-out: Lipoprotein lipase (LPL), LPL (gene 4023); assay: LTEA_HepaRG_LPL: Life Technologies and Expression Analysis (LTEA) Assay for Lipoprotein lipase (LPL) using HepaRG (AID 2283515)
How it was run: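 Concentration-response testing used half-log steps from 100 uM in 0.5% DMSO on human HepaRG cells, 48 h, duplicate wells. Phenobarbital 1 mM served as induction control; LPL mRNA was normalized to ACTB, GAPDH, POLR2A.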

[19] = read-out: Nuclear factor NF-kappa-B p105 subunit (Homo sapiens) (UniProt P19838); assay: LTEA_HepaRG_NFKB1: Life Technologies and Expression Analysis (LTEA) Assay for Nuclear Factor Kappa B Subunit 1 (NFKB1) using HepaRG (AID 2283521);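 note: differentiated human HepaRG liver cells in serum-free induction medium; TaqMan qRT-PCR transcript normalised to ACTB GAPDH and POLR2A housekeeping genes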
How it was run: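 HepaRG, 48 h exposure; 8-pt half-log series from 100 uM in 0.5% DMSO; duplicates. Readout: NFKB1 mRNA by qRT-PCR (Fluidigm arrays), housekeeping-normalized. Gain/loss fit vs DMSO baseline.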

Measured: AC50

Nuclear factor NF-kappa-B p105 subunit (Homo sapiens), sequence (P19838 whole entry, looked up): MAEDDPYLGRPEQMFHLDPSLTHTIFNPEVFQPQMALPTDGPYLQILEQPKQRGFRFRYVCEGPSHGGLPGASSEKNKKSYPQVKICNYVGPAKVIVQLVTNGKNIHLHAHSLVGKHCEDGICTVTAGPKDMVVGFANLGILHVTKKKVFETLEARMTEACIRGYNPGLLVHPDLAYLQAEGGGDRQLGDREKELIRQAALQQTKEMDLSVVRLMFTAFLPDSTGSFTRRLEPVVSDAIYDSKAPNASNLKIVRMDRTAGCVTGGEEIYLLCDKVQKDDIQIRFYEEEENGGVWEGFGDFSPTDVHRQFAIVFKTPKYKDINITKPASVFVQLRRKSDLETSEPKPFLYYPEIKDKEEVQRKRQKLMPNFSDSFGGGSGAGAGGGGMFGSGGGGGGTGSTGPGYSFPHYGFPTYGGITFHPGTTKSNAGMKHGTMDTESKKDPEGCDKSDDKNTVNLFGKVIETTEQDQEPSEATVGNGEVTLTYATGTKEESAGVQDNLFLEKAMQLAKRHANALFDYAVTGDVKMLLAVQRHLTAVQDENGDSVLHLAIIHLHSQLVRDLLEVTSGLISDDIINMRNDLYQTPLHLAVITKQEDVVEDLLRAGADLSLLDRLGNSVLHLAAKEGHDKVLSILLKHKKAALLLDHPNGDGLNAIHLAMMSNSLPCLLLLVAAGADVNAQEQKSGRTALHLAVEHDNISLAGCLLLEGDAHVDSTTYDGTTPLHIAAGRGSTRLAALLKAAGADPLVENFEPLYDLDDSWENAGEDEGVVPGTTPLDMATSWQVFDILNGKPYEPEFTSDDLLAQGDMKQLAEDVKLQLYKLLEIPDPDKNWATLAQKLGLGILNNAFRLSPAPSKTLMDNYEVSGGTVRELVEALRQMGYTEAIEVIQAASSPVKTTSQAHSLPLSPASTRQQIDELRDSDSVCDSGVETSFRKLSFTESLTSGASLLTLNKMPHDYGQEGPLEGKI

CN(C)C(=O)Nc1ccc(Cl)c(Cl)c1
active: [3] 34.6 µM | [6] 50 µM | MYC, MYC (gene 4609) 68.8 µM | [12] 63.8 µM | [15] 51.5 µM
not listed: [17] | [18] | [19]
inactive: all other assays above

Oc1ccc(C(c2ccc(O)cc2)C(Cl)(Cl)Cl)cc1
active: [2] 79.3 µM | [3] 88.5 µM | [17] 77.1 µM | [4] 87.8 µM | [6] 50 µM | [7] 91.7 µM | [9] 87.5 µM | [10] 78.6 µM | MYC, MYC (gene 4609) 78 µM | [11] 90.5 µM | [12] 74.8 µM | [13] 82.3 µM | [14] 76.9 µM | [15] 92.3 µM
inactive: [1] | [5] | [16]

C#CCOC(=O)[C@@H](C)Oc1ccc(Oc2ncc(Cl)cc2F)cc1
active: [16] 50 µM
not listed: [17] | [19]
inactive: all other assays above

CCCN(CCC)C(=O)SCC
not listed: [17] | [19]
inactive: all other assays above

CCCCCCC(C)OC(=O)COc1nc(F)c(Cl)c(N)c1Cl (stereo not drawn)
not listed: [8] | [18]
inactive: all other assays above

C#C[C@]1(O)CC[C@H]2[C@@H]3CCC4=CC(=O)CC[C@@H]4[C@H]3CC[C@@]21CC
active: [17] 0.0379 µM | [12] 2.38 µM | [16] 0.442 µM
not listed: [5] | [8] | [18]
inactive: all other assays above

c1ccc(Nc2ccccc2)cc1
not listed: [8] | [17]
inactive: all other assays above
